Mtb betalactam – beta-lactam sensitization of Mtb H37Rv | 0.27% of 330,000 active | inhibition, % at 25 µM | M. tuberculosis H37Rv growth with meropenem, percent inhibition; call rule not given here;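 further: growth measured after seven days incubation then overnight dye step; 0% = bacteria only wells and 100% = bacteria with antibiotic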
GDH-TPI counter – inhibits GDH-TPI coupling enzymes, artifact for Mtb FBA screen. GDH-TPI coupled enzyme counterscreen, NADH absorbance. inhibition, % at 4.8 µM. 1.2% of 360,000 active. AID 588335;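 further: 0% = DMSO wells and 100% = wells lacking the enzyme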
MazEF act – MazEF (E. coli) toxin RNase activation | P0AE70 | FAM/BHQ RNA-DNA oligo cleavage fluorescence, 5 h | activation, % at 20 µM | 0.32% of 350,000 active | AID 504720; in the data active means activation above about 50%
Target sequence (P0AE70 whole entry, looked up): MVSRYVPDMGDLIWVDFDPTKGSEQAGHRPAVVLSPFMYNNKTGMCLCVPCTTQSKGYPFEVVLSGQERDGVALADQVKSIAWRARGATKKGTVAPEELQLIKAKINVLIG
CCHFV vOTU inh – blocks the CCHF virus ovarian tumor domain protease | inhibition, % at 11.5 µM | 0.55% of 370,000 active | AID 651958 | CCHFV vOTU protease, Pep-AMC fluorescence; further: 0% = vehicle wells with enzyme and 100% = no enzyme wells
FBA Mtb inh – Mtb fructose-bisphosphate aldolase inhibition; purified M. tuberculosis FBA, fluorescence read-out; inhibition, % at 1 µM; 2.3% of 360,000 active; in the data active means inhibition above about 27%;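 further: 0% = vehicle and 100% = reference inhibitor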
Target sequence (P9WQA3 whole entry, looked up): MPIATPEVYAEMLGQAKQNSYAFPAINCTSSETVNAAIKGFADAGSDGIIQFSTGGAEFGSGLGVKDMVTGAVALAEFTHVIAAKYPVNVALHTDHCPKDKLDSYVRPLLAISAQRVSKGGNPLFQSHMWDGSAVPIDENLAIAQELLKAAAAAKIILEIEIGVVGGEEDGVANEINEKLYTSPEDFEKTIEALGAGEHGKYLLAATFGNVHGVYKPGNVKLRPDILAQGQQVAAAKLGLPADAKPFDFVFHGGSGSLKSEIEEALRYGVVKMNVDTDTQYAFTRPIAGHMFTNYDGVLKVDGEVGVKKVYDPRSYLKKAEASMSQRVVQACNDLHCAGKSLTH
* = called active by the depositor. A selection: hits, their analogues and other compounds. The true share with any hit is near 4%. Unless noted, no stated cut-off is given here; in the data, active means inhibition above about 30%; inactive means the rest.

For COC(=O)[C@]12C[C@H](CC(=O)NCc3ccc(C)o3)C(=O)N(Cc3ccc4c(c3)OCO4)C1=C[C@H](COCc1ccccc1)O[C@@H]2C the results were CCHFV vOTU inh 12.7.
Screening Cc1ccccc1S(=O)(=O)/N=C(/Nc1nc2ccccc2s1)c1ccccc1 returned Mtb betalactam -7.9, GDH-TPI counter 43.7*, MazEF act 5.4, CCHFV vOTU inh 8.5 and FBA Mtb inh 3.2.
Screening COCCCn1c(=N)c(C(=O)NCC2CCCO2)cc2c(=O)n3cccc(C)c3nc21 (centres undefined) returned Mtb betalactam 2.8, GDH-TPI counter 1.6, MazEF act 6.0, CCHFV vOTU inh -392.0 and FBA Mtb inh active.
For O=C(NCc1nc2ccccc2[nH]1)c1ccco1 the results were Mtb betalactam -9.8, GDH-TPI counter -9.9, MazEF act 4.7, CCHFV vOTU inh 2.8 and FBA Mtb inh 0.4.
Screening COc1ccc(C(=O)NCCN2C(=O)S/C(=C\c3cccnc3)C2=O)c(OC)c1OC returned Mtb betalactam 0.8, GDH-TPI counter 32.6*, MazEF act 3.9, CCHFV vOTU inh -18.9 and FBA Mtb inh -0.8.
For COc1ccc(-n2ccc(=O)c(C(=O)Nc3ccc(S(=O)(=O)Nc4nccs4)cc3)n2)cc1 the results were Mtb betalactam 0.0, GDH-TPI counter 39.9*, MazEF act 9.5, CCHFV vOTU inh 27.7 and FBA Mtb inh 2.4.
COc1ccc(C(=O)NC(=S)Nc2ccc([N+](=O)[O-])cc2C)cc1OC was read as Mtb betalactam 5.2, GDH-TPI counter 10.4, MazEF act 0.1, CCHFV vOTU inh 9.2 and FBA Mtb inh -0.9.
`COc1ccc(S[C@]2(C(=O)N3CCN(c4ncccn4)CC3)CC(=O)N(P(=O)(OC)OC)[C@@H]2c2ccc(OC)cc2)cc1` gave CCHFV vOTU inh -5.3.
For COc1cccc2sc(Nc3nnc(-c4ccccc4Cl)o3)nc12 the results were Mtb betalactam 80.7, GDH-TPI counter 28.0, MazEF act -1.9, CCHFV vOTU inh -3.5 and FBA Mtb inh 17.9.
Screening COc1cc([N+](=O)[O-])ccc1-c1ccc(/C=N\n2cnnc2)o1 returned Mtb betalactam 7.3, GDH-TPI counter 12.2, MazEF act 153.8*, CCHFV vOTU inh 1.4 and FBA Mtb inh -0.9.
Screening O=C(N/N=C/c1ccc(O)cc1)c1ccc(COc2cc(Cl)ccc2Cl)o1 returned Mtb betalactam 22.8, GDH-TPI counter 34.8*, MazEF act 41.7, CCHFV vOTU inh -1.0 and FBA Mtb inh 1.0.
CCOC(=O)SC1=N/C(=C\c2ccc(N(C)C)cc2)C(=O)S1 was read as Mtb betalactam -6.8, GDH-TPI counter 9.3, MazEF act -11.3, CCHFV vOTU inh -0.6 and FBA Mtb inh -10.0.
For Cc1cc(NS(=O)(=O)c2ccc(NC(=O)Cc3ccccc3)cc2)no1 the results were CCHFV vOTU inh 8.1.
Screening CC1CCN(C(=O)C2CCC(=O)N(Cc3ccc(Cl)cc3)C2)CC1 (centres undefined) returned Mtb betalactam 1.9, GDH-TPI counter -4.4, MazEF act 2.5, CCHFV vOTU inh 8.0 and FBA Mtb inh 0.3.
Cc1cc(OC(=O)c2cccs2)c2c3c(c(=O)oc2c1)CCCC3 was read as Mtb betalactam 99.2, GDH-TPI counter 4.2, MazEF act -9.0, CCHFV vOTU inh 7.5 and FBA Mtb inh 5.0.
For COc1ccc(Br)cc1CNC(=O)CCC(=O)N1CCSc2ccccc21 the results were Mtb betalactam -0.3, GDH-TPI counter 7.2, MazEF act 0.5, CCHFV vOTU inh -6.2 and FBA Mtb inh -2.1.
Screening N#Cc1ccc(/C=C2\CC3(OC(=O)c4ccc(Cl)cc4)CCCN2C3)cc1 (centres undefined) returned CCHFV vOTU inh 4.6.
`O=S(=O)(c1cccc(-c2cn3ccccc3n2)c1)N1CCCCC1` gave Mtb betalactam 4.7, GDH-TPI counter 5.6, MazEF act -16.6, CCHFV vOTU inh 12.7 and FBA Mtb inh 5.1.
`COc1ccc2cc(C(N)=O)/c(=N\NC(=O)c3ccccc3)oc2c1` gave Mtb betalactam -0.8, GDH-TPI counter 8.6, MazEF act -3.4, CCHFV vOTU inh -53.5 and FBA Mtb inh 112.2*.
Screening CC1=C(O)C(=O)C(C2=C(O)C(=O)C(C)=C(O)C2=O)=C(O)C1=O returned GDH-TPI counter 49.0*, MazEF act 3.1, CCHFV vOTU inh 4.2 and FBA Mtb inh 4.3.
Screening CCCCCCCC/C=C\CCCCCCCC(=O)NCCO returned Mtb betalactam 0.7, GDH-TPI counter 0.5, MazEF act -5.7, CCHFV vOTU inh 4.5 and FBA Mtb inh 3.7.
O=S1(=O)c2ccc(Br)cc2OC[C@@H](c2ccccc2)N1Cc1cn(CCC2OCCCO2)nn1 was read as CCHFV vOTU inh 5.1.
For N#CCC[C@H]1CC[C@]2(CCCN(Cc3ccc(Br)cc3)C2)O1 the results were CCHFV vOTU inh 1.4.
CC(C)N(Cc1ccccc1)CC(O)COc1ccc(S(=O)(=O)N2CCOCC2)cc1Cl (centres undefined) was read as Mtb betalactam -8.9, GDH-TPI counter -2.5, MazEF act 13.0, CCHFV vOTU inh 10.9 and FBA Mtb inh -1.7.
For Cc1nc(NS(=O)(=O)c2ccccc2)sc1C(=O)NNS(=O)(=O)c1ccccc1 the results were Mtb betalactam 19.2, GDH-TPI counter 3.9, MazEF act -3.6, CCHFV vOTU inh 14.8 and FBA Mtb inh 2.2.
`CCOC(=O)c1c(-c2ccc(OC)cc2)oc2ccc(OC(=O)N(C)C)cc12` gave Mtb betalactam 94.0, GDH-TPI counter 14.5, MazEF act 4.1, CCHFV vOTU inh -45.7 and FBA Mtb inh active.
Screening CN(C)c1ccc(C(=O)C(O)c2ccccc2Cl)cc1 (centres undefined) returned GDH-TPI counter 45.8*, MazEF act -11.1, CCHFV vOTU inh -3.5 and FBA Mtb inh 2.3.
`O=C(N/N=C/C(Cl)=C\c1ccccc1)c1cnccn1` gave Mtb betalactam -0.1, GDH-TPI counter 66.4*, MazEF act -3.1, CCHFV vOTU inh 6.3 and FBA Mtb inh 4.4.
Screening O=C(N/N=C/c1ccc([N+](=O)[O-])cc1)c1cc(C2CC2)nc2ccccc12 returned Mtb betalactam 0.1, GDH-TPI counter 33.3*, MazEF act 2.9, CCHFV vOTU inh -4.2 and FBA Mtb inh -4.7.
For CCOc1cc2c(cc1/C=C/c1noc(C)c1[N+](=O)[O-])OC(C)C2 (centres undefined) the results were Mtb betalactam -2.6, GDH-TPI counter -3.8, MazEF act 370.5*, CCHFV vOTU inh 8.1 and FBA Mtb inh 1.9.
Screening COc1cc(/C=N\N=C2/SC(CC(=O)O)C(=O)N2c2ccc(O)cc2)ccc1O (centres undefined) returned Mtb betalactam -6.0, GDH-TPI counter 32.0*, MazEF act 2.4, CCHFV vOTU inh 4.5 and FBA Mtb inh 1.2.
Screening N=C1C(c2ccccc2)=C(O)CN1c1cccc(S(=O)(=O)N2CCOCC2)c1 returned Mtb betalactam -9.3, GDH-TPI counter 4.3, MazEF act -0.8, CCHFV vOTU inh -8.9 and FBA Mtb inh 2.6.
Screening COC(=O)[C@]12C[C@H](CC(=O)NCc3cccc(C(F)(F)F)c3)C(=O)N(Cc3cccc4ccccc34)C1=C[C@H](C1CCCC1)O[C@@H]2C returned CCHFV vOTU inh 21.6.

Screens deposited in PubChem BioAssay by several laboratories.
